Results reported in PubChem BioAssay (Tox21).
Several values for one entry are separate records, joined by “and”; a condition that tells them apart may be missing. Equal values may be shown once. Inconclusive results are not listed. Entries that show only a call come without a potency. Some compounds were tested as several samples or in several runs, with calls that do not always agree. Activity calls are given as the source filed them. Calls come from the whole dose curve; as a rule, active = well fitted cell-killing curve with a large enough effect in the repeat runs; inconclusive = weak or mixed curves, or effect the other way; inactive = no such curve, though single readings can be large or run the other way.

Assay: qHTS assay to identify small molecule agonists of the estrogen receptor alpha (ER-alpha) signaling pathway in the presence of an antagonist - cell viability counter screen (AID 1259386);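 note: cells exposed to compounds for 22 h at 37 °C before the viability read; nearly all actives have a fitted effect of over 30% in size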
Settings: VM7Luc4E2 viability, CellTiter-Fluor fluorescence, 22 h; series mostly up to 92.4 µM
From the text: National Center for Advancing Translational Sciences [NCATS]
NIH Chemical Genomics Center [NCGC]
U.S. Environmental Protection Agency [EPA]
National Institutes of Environmental Health Sciences [NIEHS]
National Toxicology Program [NTP]
U.S. Food and Drug Administration [FDA]
Estrogen receptor (ER), a member of nuclear hormone receptor plays an important role in development, metabolic homeostasis and reproduction. Two subtypes of ER, ER-alpha and ER-beta, have similar expression patterns with some uniqueness in both types. Endocrine disrupting chemicals (EDCs) and their interactions with steroid hormone receptors like ER causes disruption of normal endocrine function. Therefore, it is important to understand the effect of environmental chemicals in ER signaling pathway. For identifying ER agonists, VM7Luc4E2 cell line has been used in the current assay.
VM7Luc4E2 cell line (provided by Denison MS, University of California) endogenously expresses full-length ER-alpha and is stably transfected with a plasmid containing four estrogen responsive elements (ERE) upstream of a luciferase reporter gene. This current screening for measuring luciferase reporter gene activity using VM7Luc4E2 cells against Tox21 10K library collection is a confirmation study on agonist mode screening in presence of ER-antagonist (ICI-182,780) at 10.0nM final concentration. The cytotoxicity of the compounds was tested in parallel by measuring the cell viability using CellTiter-Fluor assay system (Promega, Madison, WI) in the same wells.
Tox21 Assay Protocol Summary:
VM7Luc4E2 cells were cultured in phenol red free assay medium containing 10% charcoal stripped FBS for 5 days prior to the assay. The cells were dispensed at 4,000 cells in 4uL of assay medium per well into white wall/solid-bottom 1536-well plates (Corning Life Sciences, Corning, NY) using a Multidrop Combi (Thermo Fisher Scientific Inc., Waltham, MA) dispenser. After the assay plates were incubated at 37C and 5% CO2 for 24hr, 1uL of 10.0nM (final concentration) ICI-182,780 or assay buffer was added using two separate tips of Flying Reagent Dispenser (FRD, Aurora Discovery, San Diego, CA). Then 23nL of compounds dissolved in DMSO at 15 concentrations and positive controls or DMSO only was transferred to the assay plates by a Pintool station (Wako, San Diego, CA). The assay plates were incubated at 37C and 5% CO2 for 22hr. After 21hr incubation at 37C, 1uL/well CellTiter-Fluor reagent (Promega Corporation, Madison, WI) was added to each well using FRD and after 1hr incubation at 37C and 5% CO2, the fluorescence signal was measured on ViewLux plate reader (PerkinElmer, Shelton, CT).
Potency is the fitted concentration of half-maximal effect.

| Structure (SMILES) | Potency |
| --- | --- |
| CC1(C)O[C@@H]2[C@@H](CO[C@@]3(COS(N)(=O)=O)OC(C)(C)O[C@@H]23)O1 | inactive |
| COc1ccc(C(=O)c2ccccc2)c(O)c1 | inactive |
| C=C(C)OC(C)=O | inactive |
| C1CNCCN1 | inactive |
| Cc1c(N(C)C)c(=O)n(-c2ccccc2)n1C | inactive |
| CC(C)(C)NCC(O)c1ccc(O)c(CO)c1 (stereo not given) | inactive |
| CC(=O)/C=C/C1=C(C)CCCC1(C)C | inactive |
| O=C(O)CCCCC1CCSS1 (stereo not given) | inactive |
| CN(C)C=O | inactive |
| O=C1CCCCCN1 | inactive |
| COCCOCCOC | inactive |
| CN/C(=C\[N+](=O)[O-])NCCSCc1ccc(CN(C)C)o1 | inactive |
| NC(N)=NC(N)=NCCc1ccccc1 | inactive |
| CC(C)(C)CC(C)(C)c1ccc(O)c(-n2nc3ccccc3n2)c1 | inactive |
| C#C[C@]1(O)CC[C@H]2[C@@H]3CCC4=CC(=O)CC[C@@H]4[C@H]3CC[C@@]21CC | inactive |
| C[C@]12C[C@H](O)[C@H]3[C@@H](CCC4=CC(=O)CC[C@@]43C)[C@@H]1CC[C@@H]2C(=O)CO | inactive |
| C=C(C)C(N)=O | inactive |
| N[C@@H](Cc1c[nH]c2ccc(O)cc12)C(=O)O | inactive |
| CCOCCO | inactive |
| CCCCCCCCCCCCCC(=O)OC(C)C | inactive |

| Structure (SMILES) | Potency |
| --- | --- |
| Cc1cccc(Nc2cc(Cl)nc(SCC(=O)O)n2)c1C | inactive |
| COc1ccccc1O | inactive |
| Cn1cnc2c1c(=O)[nH]c(=O)n2C | inactive |
| COC(=O)c1ccc(O)cc1 | inactive |
| CCOC(=O)C(C)(C)Oc1ccc(Cl)cc1 | inactive |
| O=C(O)Cc1cccc2ccccc12 | inactive |
| Cc1cnc(NC(=O)C2=C(O)c3ccccc3S(=O)(=O)N2C)s1 | 43.4 µM (active) and inactive |
| C[C@]12C=CC(=O)C=C1CC[C@@H]1[C@@H]2C(=O)C[C@@]2(C)[C@H]1CC[C@]2(O)C(=O)CO | inactive |
| C/C=C/c1ccc(O)c(OC)c1 | inactive |
| O=C(OCc1ccccc1)c1ccccc1 | inactive |
| CC(C)CC(C)CC(O)CC(C)C (stereo not given) | inactive |
| CCCCNC(=O)NS(=O)(=O)c1ccc(N)cc1 | inactive |
| C=CC(=O)NC(C)(C)CS(=O)(=O)O | inactive |
| CO[C@H]1C=CO[C@@]2(C)Oc3c(C)c(O)c4c(O)c(c(/C=N/N5CCN(C)CC5)c(O)c4c3C2=O)NC(=O)/C(C)=C\C=C[C@H](C)[C@H](O)[C@@H](C)[C@@H](O)[C@@H](C)[C@H](OC(C)=O)[C@@H]1C | 27.4 µM (active) and 31 µM (active) and 23.7 µM (active) |
| NC(=O)OCC(COC(N)=O)c1ccccc1 | inactive |
| C[C@]12CC[C@@H]3c4ccc(O)cc4C[C@@H](CCCCCCCCCS(=O)CCCC(F)(F)C(F)(F)F)[C@H]3[C@@H]1CC[C@@H]2O (stereo not given in full) | inactive |
| CC(C)Cc1ccc(C(C)C(=O)O)cc1 (stereo not given) | inactive |
| Cc1cccc2ccccc12 | inactive |
| CC(=O)Oc1ccccc1C(=O)O | inactive |
| O=C1OC(c2ccc(O)cc2)(c2ccc(O)cc2)c2ccccc21 | inactive |
